Five molecules from PubChem BioAssay can be followed below.

Activity calls are given as the source filed them.

One assay has as its target Albumin (Bos taurus) (UniProt P02769). Nature of the assay: compounds binding labelled BSA control protein – biochemical, small-molecule microarray, Alexa647 label, 635/667 nm fluorescence, artefact control for SMM control protein annotation, profiling panel (AID 1118).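 Further: score merges 667 nm emission intensity and signal-to-noise per printed compound spot.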 The following applies: BSA-A647 binding, fluorescence 635 nm, higher = more signal.
The nature of assay [1]: probe aXIP binding to arrayed compounds – biochemical, NeuroSMM set, 635/667 nm fluorescence, primary screen (AID 1119).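 Further: probe is the protein aXip251-270 applied at 1 µg/mL to compound-printed slides; binding of probe to printed compounds measured as 667 nm fluorescence plus signal to noise.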 To be noted: small-molecule microarray, higher = more signal, called active from +8 up or from −8 down.
The nature of assay [2]: probe aNOTCH3 binding on compound microarray – biochemical, small-molecule microarray, 635/667 nm fluorescence, primary screen (AID 1120).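 Further: probe is a biotin-tagged antibody raised against NOTCH3 rather than NOTCH3 protein; score merges spot fluorescence near 667 nm with spot signal to noise.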 To be noted: higher = more signal.
A short description of assay [3]: probe aNOTCH2 binding on compound microarray – biochemical, small-molecule microarray, 635/667 nm fluorescence, primary screen (AID 1121).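 Further: score merges feature fluorescence read at 667 nm with its signal to noise.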 The following applies: higher = more signal.
In assay [4] the target is Carbonic anhydrase 2 (Homo sapiens) (UniProt P00918). Nature of the assay: compounds binding carbonic anhydrase 2 – biochemical, small-molecule microarray, Alexa647-labelled CAII, profiling panel (AID 1122). To be noted: CAII-A647 binding fluorescence, higher = more signal.
Assay [5] is described as follows: COS7 lysate on small-molecule microarray, probe aHis, 635 nm (AID 1123).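 Further: z-score combines 667nm fluorescence intensity with signal-to-noise per printed compound spot.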 The following applies: COS7 cell lysate, fluorescence, higher = more signal.
Assay [6] in a line: probe aLAP1 signal on lysate-treated microarray – cell lysate, small-molecule microarray, COS7 lysate, primary screen (AID 1124).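 Further: lysate comes from COS7 cells expressing LAP1 and is applied at 0.3 µg/mL; score merges spot fluorescence near 667 nm with signal-to-noise over triplicate slides.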 To be noted: probe aLAP1, fluorescence, higher = more signal.
A further assay has as its system Sam68 (KHDRBS1). In words: compounds binding KHDRBS1 protein – biochemical, small-molecule microarray, 635 nm fluorescence, primary screen (AID 1125).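 Further: score merges 667 nm channel intensity with signal to noise over triplicate slides.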 To be noted: higher = more signal.
Assay [7] concerns Chordin-like protein 2 (CHRDL2). Nature of the assay: compounds binding chordin-like 2 – biochemical, small-molecule microarray, 635 nm fluorescence, primary screen (AID 1126).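 Further: printed compound slides probed with Chrdl2 protein at 4 µg/mL for 1 h at 4 C; score merges 667 nm emission intensity with signal to noise over three replicate slides.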 To be noted: fluorescence 635 nm, higher = more signal.
In assay [8] the target is Concanavalin-A (Canavalia ensiformis) (UniProt P02866). Nature of the assay: compounds binding concanavalin A lectin – biochemical, small-molecule microarray, Alexa647 label, 635 nm, artefact control for SMM control protein annotation, primary screen (AID 1127).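 Further: z combines 667 nm emission intensity with signal-to-noise across three replicate slides.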 The following applies: ConA-A647 binding fluorescence, higher = more signal.
Assay [9] is described as follows: compounds binding Alexa647 anti-His antibody – biochemical, small-molecule microarray, 635 nm fluorescence, artefact control for SMM control protein annotation, primary screen (AID 1128).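 Further: score merges feature fluorescence with signal-to-noise for each printed compound spot.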 To be noted: higher = more signal.
Assay [10] deals with Human papillomavirus type 1a E7 protein (residues 1-88). In words: HPV1a E7 small-molecule binders, primary screen, biochemical, small-molecule microarray, residues 1-88, 635 nm (AID 1129). The following applies: small-molecule microarray binding, fluorescence 635 nm; higher = more signal.
Assay [11] has as its target Focal adhesion kinase 1 (Homo sapiens) (UniProt Q05397). In words: PTK2 protein binding on printed compound slides – biochemical, small-molecule microarray, 635/667 nm fluorescence, BSA, DTT, primary screen (AID 1130).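 Further: composite of spot emission at 667 nm and signal to noise over triplicate slides.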 To be noted: 635 nm fluorescence, higher = more signal.
In assay [12] the test system is Fibrinogen (Alexa647-labelled). In words: Alexa647-fibrinogen binding to printed small molecules – biochemical, small-molecule microarray, 635/667 nm fluorescence, artefact control for SMM control-protein annotation, profiling panel (AID 1131).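 Further: z-score merges 667 nm fluorescence with per-spot signal-to-noise over triplicate slides.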 To be noted: fibrinogen-A647 binding fluorescence, higher = more signal.
Assay [13] concerns the target Follistatin (Homo sapiens) (UniProt P19883). Nature of the assay: FST protein binding to printed compounds – biochemical, small-molecule microarray, 635/667 nm fluorescence, primary screen (AID 1132). To be noted: 635 nm fluorescence, higher = more signal.
Assay [14] addresses Fibroblast growth factor 2 (Homo sapiens) (UniProt P09038). In words: basic fibroblast growth factor binding to printed compounds – biochemical, small-molecule microarray, 635/667 nm fluorescence, primary screen (AID 1133). The following applies: FGF2, fluorescence 635/667, higher = more signal.
The nature of assay [15]: JC-1 mitochondrial potential readout, lung cancer cells – cell-based, A549, JC-1 fluorescence, basal, 24 h, 100 nL, profiling panel (AID 1138).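 Further: A549 lung adenocarcinoma cells under basal conditions with no added stimulus; test concentration not given here.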 The following applies: higher = more signal.
The subject of the next assay is Lefty1. Nature of the assay: Lefty1 protein binding to printed compounds – biochemical, small-molecule microarray, 635/667 nm fluorescence, primary screen (AID 1139). The following applies: fluorescence 635/667, higher = more signal.
In assay [16] the test system is wheat germ agglutinin (Triticum aestivum), Alexa647-labelled. Nature of the assay: Alexa647-WGA lectin binding to printed small molecules – biochemical, small-molecule microarray, 635/667 nm fluorescence, artefact control for SMM control-protein annotation, profiling panel (AID 1140).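 Further: score merges 667 nm feature emission with signal to noise over triplicate slides.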 The following applies: WGA-A647 binding, 635 nm fluorescence, higher = more signal.

Assay [17] concerns the target Luciferin 4-monooxygenase (Photinus pyralis) (UniProt P08659). In words: inhibition of purified Photinus pyralis luciferase – biochemical, luminescence, purified enzyme, 2006 set, primary screen (AID 1141).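 Further: cell-free assay with purified firefly luciferase at 100 ng per well in PBS; test concentration not given here.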 To be noted: purified firefly luciferase, SteadyGlo luminescence, 30 min; higher = more signal, called active from +8 up or from −8 down.

Chain of Albumin (Bos taurus) (P02769 whole entry, looked up): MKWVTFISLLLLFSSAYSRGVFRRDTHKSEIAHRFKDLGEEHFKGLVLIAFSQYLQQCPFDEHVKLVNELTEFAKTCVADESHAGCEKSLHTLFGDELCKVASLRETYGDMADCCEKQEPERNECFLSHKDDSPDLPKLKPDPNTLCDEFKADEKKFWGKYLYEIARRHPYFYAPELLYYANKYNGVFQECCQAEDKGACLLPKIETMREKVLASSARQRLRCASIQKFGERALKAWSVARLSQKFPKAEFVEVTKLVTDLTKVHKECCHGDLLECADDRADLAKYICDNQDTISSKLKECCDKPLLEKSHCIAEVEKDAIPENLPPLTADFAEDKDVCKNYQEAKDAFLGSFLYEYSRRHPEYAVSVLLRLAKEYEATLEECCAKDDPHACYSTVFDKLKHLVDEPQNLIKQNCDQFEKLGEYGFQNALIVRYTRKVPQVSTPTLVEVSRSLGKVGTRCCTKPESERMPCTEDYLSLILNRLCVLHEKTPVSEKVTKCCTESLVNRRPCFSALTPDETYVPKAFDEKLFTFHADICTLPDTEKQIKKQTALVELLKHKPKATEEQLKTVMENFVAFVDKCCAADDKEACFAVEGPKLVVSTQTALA
Chain of Fibroblast growth factor 2 (Homo sapiens) (P09038 whole entry, looked up): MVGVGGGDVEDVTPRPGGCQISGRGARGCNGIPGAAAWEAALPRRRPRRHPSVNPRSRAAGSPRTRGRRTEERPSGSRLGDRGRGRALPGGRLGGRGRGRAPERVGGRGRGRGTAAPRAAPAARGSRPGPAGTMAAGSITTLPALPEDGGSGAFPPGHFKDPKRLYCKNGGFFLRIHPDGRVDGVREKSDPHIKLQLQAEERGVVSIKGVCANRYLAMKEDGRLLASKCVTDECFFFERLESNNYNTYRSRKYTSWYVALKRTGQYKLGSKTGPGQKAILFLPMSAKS
Chain of Concanavalin-A (Canavalia ensiformis) (P02866 whole entry, looked up): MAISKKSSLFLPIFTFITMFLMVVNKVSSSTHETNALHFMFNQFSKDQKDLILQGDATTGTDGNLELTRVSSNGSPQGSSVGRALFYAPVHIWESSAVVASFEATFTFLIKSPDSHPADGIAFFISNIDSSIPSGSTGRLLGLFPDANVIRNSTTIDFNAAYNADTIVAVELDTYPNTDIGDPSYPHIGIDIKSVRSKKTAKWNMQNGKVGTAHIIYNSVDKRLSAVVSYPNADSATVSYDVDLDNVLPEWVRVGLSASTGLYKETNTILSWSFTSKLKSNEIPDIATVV
Chain of Follistatin (Homo sapiens) (P19883 whole entry, looked up): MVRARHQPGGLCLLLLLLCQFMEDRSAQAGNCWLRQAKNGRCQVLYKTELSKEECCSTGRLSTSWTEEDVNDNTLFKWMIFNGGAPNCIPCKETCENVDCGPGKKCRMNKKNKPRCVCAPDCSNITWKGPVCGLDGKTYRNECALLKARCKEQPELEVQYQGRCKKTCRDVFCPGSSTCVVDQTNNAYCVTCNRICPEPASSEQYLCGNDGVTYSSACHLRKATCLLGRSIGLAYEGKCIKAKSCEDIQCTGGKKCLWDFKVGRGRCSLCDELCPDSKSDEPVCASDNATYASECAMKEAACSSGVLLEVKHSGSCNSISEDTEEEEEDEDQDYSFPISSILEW
Chain of Luciferin 4-monooxygenase (Photinus pyralis) (P08659 whole entry, looked up): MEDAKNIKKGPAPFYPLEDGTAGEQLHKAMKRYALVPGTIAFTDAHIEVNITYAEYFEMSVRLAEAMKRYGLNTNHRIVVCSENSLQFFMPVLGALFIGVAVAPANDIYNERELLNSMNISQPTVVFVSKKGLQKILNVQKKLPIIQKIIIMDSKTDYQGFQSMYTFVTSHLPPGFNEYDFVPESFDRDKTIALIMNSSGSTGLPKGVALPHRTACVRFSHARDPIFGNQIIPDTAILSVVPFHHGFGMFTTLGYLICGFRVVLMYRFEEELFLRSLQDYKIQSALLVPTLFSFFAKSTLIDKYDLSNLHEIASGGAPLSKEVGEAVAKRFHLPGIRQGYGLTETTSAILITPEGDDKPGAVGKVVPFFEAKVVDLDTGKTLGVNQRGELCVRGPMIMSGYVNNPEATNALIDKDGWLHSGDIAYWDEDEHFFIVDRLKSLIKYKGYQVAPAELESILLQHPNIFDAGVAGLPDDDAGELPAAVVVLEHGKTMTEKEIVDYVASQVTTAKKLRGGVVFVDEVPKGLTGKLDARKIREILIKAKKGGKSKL
Chain of Focal adhesion kinase 1 (Homo sapiens) (Q05397 whole entry, looked up): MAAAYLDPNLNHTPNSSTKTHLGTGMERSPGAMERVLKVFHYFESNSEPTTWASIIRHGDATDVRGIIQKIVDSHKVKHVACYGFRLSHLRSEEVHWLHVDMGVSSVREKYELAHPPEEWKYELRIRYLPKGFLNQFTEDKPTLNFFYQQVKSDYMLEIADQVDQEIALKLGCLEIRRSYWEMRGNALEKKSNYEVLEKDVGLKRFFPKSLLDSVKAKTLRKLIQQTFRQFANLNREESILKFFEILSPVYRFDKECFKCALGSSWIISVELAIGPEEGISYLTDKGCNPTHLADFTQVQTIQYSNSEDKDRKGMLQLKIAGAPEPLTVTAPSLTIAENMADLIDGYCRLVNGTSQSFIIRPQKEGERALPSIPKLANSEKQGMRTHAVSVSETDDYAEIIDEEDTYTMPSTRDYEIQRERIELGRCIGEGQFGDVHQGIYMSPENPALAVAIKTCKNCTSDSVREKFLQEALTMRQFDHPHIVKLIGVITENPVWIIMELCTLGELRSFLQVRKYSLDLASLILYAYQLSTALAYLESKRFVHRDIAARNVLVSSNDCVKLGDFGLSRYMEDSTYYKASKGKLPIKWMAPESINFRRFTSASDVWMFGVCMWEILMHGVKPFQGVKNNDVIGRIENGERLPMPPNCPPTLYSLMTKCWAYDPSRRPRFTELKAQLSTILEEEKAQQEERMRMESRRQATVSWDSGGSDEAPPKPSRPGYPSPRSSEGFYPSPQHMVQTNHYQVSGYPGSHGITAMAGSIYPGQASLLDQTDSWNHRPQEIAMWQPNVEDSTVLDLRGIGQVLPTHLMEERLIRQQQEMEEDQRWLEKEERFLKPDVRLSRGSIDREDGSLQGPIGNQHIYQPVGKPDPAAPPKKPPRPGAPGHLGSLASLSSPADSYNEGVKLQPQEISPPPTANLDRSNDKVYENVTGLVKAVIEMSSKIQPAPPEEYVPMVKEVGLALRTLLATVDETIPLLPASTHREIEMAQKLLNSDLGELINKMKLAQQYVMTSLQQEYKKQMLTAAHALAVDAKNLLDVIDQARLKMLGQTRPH

Take `C[N+](C)(C)CCCC[C@@H]1NC(=O)[C@H]2C[C@@H](C(=O)NCCCCCCNC(=O)CS)[C@@H](c3cccc(OCCO)c3)N2C1=O`: the composite z-score in the assay with Albumin (Bos taurus) was 0.492; in assay [2], -0.246; in assay [3], -0.146; in [4], 0.881; in assay [5] it was 1.8; in assay [6] it was 0.864. Besides, the composite z-score with Sam68 (KHDRBS1) is -0.365; in assay [7], -1.44; in assay [8] it was -0.338; in assay [9], 1.03; in assay [10], -0.945; in assay [11], 0.434. The composite z-score in assay [12] was -1.56; in assay [13] it was 0.897; in assay [14] it was 0.885; in the assay on Lefty1, -1.36; in [16], 0.396. The composite Z-score in [1] is 3.4 (inactive). Further, the z-score in assay [15] was -0.32; in [17], -0.252 (inactive).
Regarding `NC(=O)[C@@H]1[C@H]2C(=O)O[C@H](c3ccccc3)[C@H](c3ccccc3)N2[C@H](c2ccc(O)cc2)[C@@]12C(=O)Nc1ccccc12`, the composite z-score with Albumin (Bos taurus) is 0.257; in assay [2], -0.288; in assay [3], -0.155; in assay [4] it was 0.75; in [5] it was 2.37; in assay [6], 0.691. In addition, the composite z-score was 0.203 in the assay on Sam68 (KHDRBS1); -1.73 in [7]; -0.161 in assay [8]; -0.393 in assay [9]; -0.507 in assay [10]; 0.119 in assay [11]. The composite z-score in assay [12] was -0.538; in assay [13], -0.5; in assay [14], -1.17; with Lefty1 it was -0.827; in assay [16] it was 0.156. For the same molecule, the composite Z-score in assay [1] is -0.622 (inactive). Moreover, the z-score in assay [15] was -1.11; in assay [17], -0.366 (inactive).
For `CCCC#C[Si](O[C@H](CC)c1cn(Cc2cccc(Cl)c2)nn1)(C(C)C)C(C)C`, the composite z-score with Albumin (Bos taurus) was 0.697; in [2] it was 0.0715; in assay [3] it was -0.179; in assay [4] it was 0.182; in assay [5] it was 1.03; in assay [6], 0.249. The composite z-score is 1.18 in the assay on Sam68 (KHDRBS1); 0.103 in assay [7]; 0.7 in assay [8]; 0.849 in assay [9]; 0.87 in assay [10]; -0.442 in [11]. In addition, the composite z-score in [12] was 0.684; in assay [13], 0.357; in [14], 0.54; in the assay with Lefty1, 0.467; in assay [16], 0.686. For the same molecule, in assay [1], the composite Z-score was -0.014 (inactive). In addition, the z-score in assay [15] was -0.264; in assay [17], -0.786 (inactive).
On to `O=C(NC1CC1)[C@@H]1c2ccccc2C(=O)N(Cc2ccccc2Cl)[C@H]1c1ccc(CO)cc1`, for which the composite z-score in the assay with Albumin (Bos taurus) is -0.243; in assay [2], 0.0765; in assay [3], -0.0411; in [4], 0.633; in assay [5], 2.33; in assay [6], 0.108. Also, the composite z-score with Sam68 (KHDRBS1) was determined as 1.33; in [7], 0.516; in assay [8] it was 1.02; in assay [9] it was 3.06; in assay [10], 0.981; in assay [11] it was 1.06. For the same molecule, the composite z-score in assay [12] was 0.57; in assay [13], 1.33; in assay [14], 1.32; with Lefty1 it was 0.233; in [16], 0.447. Also, the composite Z-score in assay [1] is 0.0965 (inactive). In addition, the z-score in assay [15] is 3.13; in assay [17] it was -1.44 (inactive).
`CC(C)C(=C=CC[C@@H](O)c1ccc(OCCO)cc1)C[C@@H](O)COCc1ccccc1`: the composite z-score is 0.531 with Albumin (Bos taurus); 0.0744 in assay [2]; -0.105 in assay [3]; 0.624 in assay [4]; 0.924 in [5]; 0.664 in assay [6]. The composite z-score in the assay with Sam68 (KHDRBS1) is 1.19; in [7], 0.325; in [8] it was -0.625; in assay [9], -0.547; in [10], 0.948; in [11], 0.0144. The composite z-score in assay [12] was 0.602; in [13], 1.36; in assay [14], 1.46; in the assay on Lefty1, 1.58; in assay [16], 0.225. Also, the composite Z-score in [1] was -0.114 (inactive). Besides, the z-score in assay [15] is 0.922; in [17], -1.3 (inactive).
